MK inhibit – inhibitors of Streptococcus pneumoniae mevalonate kinase | inhibition, % at 10 µM | 65,000 compounds, 0.48% hits | purified MK, PK/LDH-coupled NADH absorbance 340 nm;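 active means ranked among the strongest by inhibition in the single 10 µM screen, a fixed top-ranked set picked for dose follow-up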
Fluor 339 460 – intrinsic fluorescence of library compounds, ex339/em460 – biochemical, MLSMR library, data from DPM-DC assay, artefact control, profiling panel; compound autofluorescence, ex339/em460 nm, NADH buffer; active compounds read high; 1 = no-compound wells, NADH background; fluorescence fold increase at 10 µM; 65,000 compounds, 5.5% hits;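 active means at 10 µM, mean starting fluorescence two-fold or more over control wells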;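 further: signal is the first read of a kinetic run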
NADH coupling – inhibition of NAD/NADH coupling enzymes, library profiling. coupled PK/LDH NADH assays, four targets. IC50, µM (top dose mostly 10 µM), for inactives: at the top dose inhibition. 65,000 compounds, 0.02% hits. AID 774;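 active means single-dose screening hits from any of four coupled enzyme assays that gave an IC50 when retested across doses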;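 further: the DPM-DC format reads NADH fluorescence rather than 340 nm absorbance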
Spn PMK inh – S. pneumoniae PMK inhibition | purified PMK, PK/LDH-coupled NADH absorbance 340 nm | inhibition, % at 10 µM | 65,000 compounds, 0.49% hits;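 active means top-ranked compounds by inhibition in the single 10 µM screen, taking a fixed number of the strongest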;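 further: 0% = full reaction with DMSO carrier and 100% = background rate without enzyme reaction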
Spn DPM-DC inh – blocks S. pneumoniae diphosphomevalonate decarboxylase; AID 556; calls only at 10 µM; 65,000 compounds, 0.49% hits; purified DPM-DC, PK/LDH coupled NADH fluorescence;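 active means the 320 compounds with the highest percent inhibition in the single-dose primary screen, excluding strongly autofluorescent ones, cut at about 32% in these data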;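 further: kinetic rate of NADH fluorescence loss reporting ADP formed by the decarboxylase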
Abs 340nm – compound absorbs light at 340 nm. fold change at 10 µM. 65,000 tested, under 10 active. compound absorbance at 340 nm, fold over control;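 active means at 10 µM dose, initial 340 nm absorbance at least 2 fold that of control wells; inactive means change under 2 fold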;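 further: initial absorbance extrapolated from kinetic A340 decline of NADH oxidation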
An asterisk follows results filed as active. A selection: hits, their analogues and other compounds. The true share with any hit is near 6.8%.

For COc1ccc(OC)c(-c2cc(C(=O)Nc3cc(C)on3)no2)c1 the results were MK inhibit 0, Fluor 339 460 2.8*, NADH coupling 7%, Spn PMK inh 12, Spn DPM-DC inh inactive and Abs 340nm 1.
O=C(COC(=O)CCc1c[nH]c(=O)[nH]1)Nc1ccccc1 was read as MK inhibit 0, Fluor 339 460 1, NADH coupling 11%, Spn PMK inh 25*, Spn DPM-DC inh inactive and Abs 340nm 0.97.
For Cc1ccc(NC(=O)CSc2nnc(-c3ccc(S(=O)(=O)N4CCCC4)cc3)o2)cc1C the results were MK inhibit 0, Fluor 339 460 1.1, NADH coupling 7%, Spn PMK inh 20, Spn DPM-DC inh inactive and Abs 340nm 1.1.
`O=C(CN1CCOCC1)Nc1cccc(Cl)c1Cl` gave MK inhibit 3, Fluor 339 460 1, NADH coupling 6%, Spn PMK inh 15, Spn DPM-DC inh inactive and Abs 340nm 0.98.
Screening CCS(=O)(=O)N1CCC(C(=O)NCc2ccco2)CC1 returned MK inhibit 0, Fluor 339 460 1.1, NADH coupling 9%, Spn PMK inh 26*, Spn DPM-DC inh inactive and Abs 340nm 1.
`COc1ccc(CCn2c(=N)c(C#N)cc3c(=O)n4ccccc4nc32)cc1` gave MK inhibit 10, Fluor 339 460 1.3, NADH coupling 4%, Spn PMK inh 1, Spn DPM-DC inh inactive and Abs 340nm 1.
For COC(=O)c1c(N)n(-c2ccc(N3CCOCC3)cc2)c2nc3ccccc3nc12 the results were MK inhibit 0, Fluor 339 460 1, NADH coupling 2%, Spn PMK inh 7, Spn DPM-DC inh inactive and Abs 340nm 1.1.
For COc1ccc(-n2nnc3c(SCC(=O)N4CCN(c5ccccc5)CC4)ncnc32)cc1 the results were MK inhibit 5, Fluor 339 460 1.1, NADH coupling 5%, Spn PMK inh 9, Spn DPM-DC inh inactive and Abs 340nm 0.99.
Screening O=C(Nc1ccc(F)cc1F)c1cc2ncc(Br)cn2n1 returned MK inhibit 6, Fluor 339 460 1.1, NADH coupling 5%, Spn PMK inh 2, Spn DPM-DC inh inactive and Abs 340nm 1.
For Cc1cc(C)c(Cn2c(=O)n(CCCC(=O)NCc3ccco3)c(=O)c3ccccc32)c(C)c1 the results were MK inhibit 0, Fluor 339 460 1.1, NADH coupling 3%, Spn PMK inh 17, Spn DPM-DC inh inactive and Abs 340nm 1.
`N#Cc1c(N)oc(-c2ccccc2)c1-c1ccccc1` gave MK inhibit 13, Fluor 339 460 1.3, NADH coupling 4%, Spn PMK inh 0, Spn DPM-DC inh inactive and Abs 340nm 1.1.
Cc1cccn2c(=O)c3cc(C(=O)N4CCc5ccccc54)n(C)c3nc12 was read as MK inhibit 8, Fluor 339 460 2.5*, NADH coupling 9%, Spn PMK inh 10, Spn DPM-DC inh inactive and Abs 340nm 1.
`Cc1ccc2cc3cc(C(=O)NCCN4CCOCC4)oc3nc2c1` gave MK inhibit 0, Fluor 339 460 3.2*, NADH coupling 14%, Spn PMK inh 5 and Abs 340nm 1.1.
For Cc1csc2ncc(C(=O)NCc3ccccc3Cl)c(=O)n12 the results were MK inhibit 6, Fluor 339 460 2.1*, NADH coupling 4%, Spn PMK inh 1 and Abs 340nm 1.2.
COCc1cc(=O)n2c([nH]c3ccccc32)c1C#N was read as MK inhibit 6, Fluor 339 460 4.8*, NADH coupling 8%, Spn PMK inh 9 and Abs 340nm 0.99.
For Cc1nn2c(c1-c1ccccc1)NC1=C(C(=O)CCC1)C2c1cccnc1 (stereo not drawn) the results were MK inhibit 0, Fluor 339 460 3.8*, NADH coupling 6%, Spn PMK inh 11 and Abs 340nm 1.1.
`CC(C(=O)NCC1CCCO1)N(C(=O)c1snc(C(N)=O)c1N)c1ccccc1` (stereo not drawn) gave MK inhibit 13, Fluor 339 460 3.1*, NADH coupling 12%, Spn PMK inh 19, Spn DPM-DC inh inactive and Abs 340nm 1.1.
For CCN1CCN(C(=O)c2cn(CCOC)c(=O)c3c2c2ccccc2n3C)CC1 the results were MK inhibit 0, Fluor 339 460 2.8*, NADH coupling 7%, Spn PMK inh 11, Spn DPM-DC inh inactive and Abs 340nm 1.
